For 38 compounds, growth results are on record in PubChem BioAssay (NCI).

The panel holds about 83,000 compounds, 20% with a hit somewhere; the sample as a whole holds those more often.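 Values shown are percent growth following 48 h exposure of cells in 96-well plates to a single concentration of compound; below 10 was considered active.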 Unmarked numbers belong to inactive results. The source made the active and inactive calls.

The first experiment relates to MDA-MB-231 breast. The experiment in a line: NCI-60 one-dose screen, 48 h (100 = growth as untreated, 0 = no growth, -100 = all killed). Conditions: 10 µM unless noted.
Regarding `COC(=O)N[C@H]1CCc2c(Br)c(OC)c(OC)c(OC)c2-c2ccc(SC)c(=O)cc21`, the growth was -12.3% (active).
Consider `O=C(CC1(O)C(=O)Nc2ccc(Br)cc21)c1ccc(C(=O)NCC2CCC3(CC2)OOC2(CCCCC2)OO3)cc1` (centres undefined), for which the growth was 56.8%.
Regarding `C=C1C(=O)O[C@H]2[C@H]1CC/C(COC(=O)C(=O)c1cn(Cc3ccccc3)c3ccccc13)=C\CC[C@@]1(C)O[C@@H]21`, the growth was -57.2% (active).
Consider `O=C1C2C(C(=O)[N]1[Hg][c]1cccs1)C1(Cl)C(Cl)=C(Cl)C2(Cl)C1(Cl)Cl` (centres undefined), for which the growth was -56.2% (active).
Consider `O=C1CN=C(c2ccc(Cl)cc2)c2sccc2N1`, for which the growth was 100%.
Same read-out and setting: next, `O=C1NC(=O)C(=Cc2cccn2CCCCCn2c3ccccc3c(=O)c3ccccc32)C(=O)N1`: 116%; `Nc1c(F)cc(-c2nc3cc(F)ccc3[se]2)cc1Br`: 17.8%; `O=[N+]([O-])CC(c1ccccc1Cl)c1c(-c2ccccc2)[nH]c2ccccc12` (centres undefined): 46.2%.
Turning to `CC(CO)NC1CCCCC1` (centres undefined), the growth is 91.2%.
On the same count and under the same terms, the result for `OCCNC(Cc1ccccc1)c1ccc2c(c1)OCO2` (centres undefined) reads 98.7%; that for `Clc1cccc(N2COOC3(OOC2)C2CC4CC(C2)CC3C4)c1`, 98.9%.

For another experiment, the system named is RXF 393 renal. The description is as above. Conditions: 10 µM unless noted.
Take `CCCC[C@H](NC(=O)[C@H]1CCCCN1C)C(=O)N(C)[C@H](C[C@@H](OC(C)=O)c1nc(C(=O)N[C@@H](Cc2ccccc2)C[C@H](C)C(=O)OCC)cs1)C(C)C`: the growth is 28.8%.
Take `O=C([O][Hg][CH2]C1OCCOC1[CH2][Hg][O]C(=O)c1ccccc1)c1ccccc1` (centres undefined): the growth is -90.1% (active).
For the compound `Cn1cc(-c2csc(-c3cn(CCN4CCOCC4)c4ccccc34)n2)c2cccnc21`, the growth is 93.7%.
As to `O=C(O)c1c(Cl)n(Cc2ccc(O)cc2)c2ccc(O)cc12`, the growth was 46.6%.
Take `CCCCCCCCCCCCCCCCCCOc1ccccc1COP(=O)(O)OOCC[N+](C)(C)C`: the growth was -64.7% (active).
The same measure, in the same setting: the result for `CC(C)(C)N1CC1C#N` (centres undefined) reads 107%; that for `COC(=O)[C@@H](C)C[C@H](Cc1ccc2ccccc2c1)NC(=O)c1csc([C@@H](C[C@H](C(C)C)N(C)C(=O)[C@@H](NC(=O)[C@H]2CCCCN2C)C(C)C)OC(C)=O)n1`, 49.1%.
For `CCCCC1(CCC)C(=O)NC(=S)NC1=O`, the growth is 195%.
With `Nc1ccc(Cl)cc1`, the growth was 105%.
As to `COc1ccc([As]=[As]c2ccc(OC)c(NCS(=O)(=O)O)c2)cc1NCS(=O)(=O)O` (centres undefined), the growth was -17.9% (active).
For `CC1(C)C(C(=O)c2cn(CCCCF)c3ccccc23)C1(C)C`, the growth was 84.5%.
For `O=[N+]([O-])c1ccc([Se]C2CCCCC2Cl)c([N+](=O)[O-])c1` (centres undefined), the growth was 67.7%.
On the same count and under the same terms, next, `COP(=O)(OC)C(O)c1ccc(Cl)cc1` (centres undefined): 108%; `Cc1cnc(/C=C/C(=O)O)cc1-c1cc2c(cc1C)C(C)(C)CCC2(C)C`: 93.7%; `COC(=O)[C@H](C[C@H](Cc1ccccc1)NC(=O)c1csc([C@@H](C[C@H](C(C)C)N(C)C(=O)[C@@H](NC(=O)[C@H]2CCCCN2C)C(C)C)OC(C)=O)n1)NC(=O)OCc1ccccc1`: 20.4% [8.5 µM].
For `Cc1ccc2c(C(C[N+](=O)[O-])c3cccs3)c(-c3ccccc3)[nH]c2c1` (centres undefined), the growth was 13.8%.
For `CCOC(=O)[C@@H](C)C[C@H](Cc1ccccc1)NC(=O)c1csc([C@@H](C[C@H](C(C)C)N(C)C(=O)[C@@H](NC(=O)[C@H]2CCCCN2C)C(C)(C)C)OC(C)=O)n1`, the growth is 23.8%.
With `NC(=O)C(Br)c1ccccc1` (centres undefined), the growth was 104%.
For the compound `CC(=O)O[C@H](C[C@H](C(C)C)N(C)C(=O)[C@@H](NC(=O)[C@H]1CCCCN1C)C(C)C)c1nc(C(=O)N[C@@H](Cc2ccccc2)C[C@H](C)C(=O)O)c(CCOCc2ccccc2)s1`, the growth is 18.3%.
`O=NN1CCCc2cccc(O)c21`: the growth is -4.04% (active).
Regarding `C#C[C@]1(OC(=O)CCCCCC)CC[C@H]2[C@@H]3CCC4=CC(=O)CC[C@@H]4[C@H]3CC[C@@]21C`, the growth is 58.8%.
As for `CC(=O)OC1C(OC/C2=C/C3[C@@H](C(C)C)CC=C(C)[C@@H]3CC(OC(=O)/C=C/c3cn(C)cn3)[C@]3(C)C=C[C@@]2(O)O3)OCC(O)C1O` (some centres undefined), the growth is -20.6% (active).
Regarding `COC1CC2c3ccccc3C1C(C)=[N+]2C` (centres undefined), the growth was 98%.
Take `NC(=O)CNc1ccc([As]=[As]c2ccc(NCC(N)=O)cc2)cc1` (centres undefined): the growth was 32.1%.
On the same count and under the same terms, next, `CCCCCN(CCCCC)CC(O)c1cc(Cl)ccc1OC` (centres undefined): 30.7%.
Turning to `ClC1=C(Cl)C(Cl)(C2(Cl)C(Cl)=C(Cl)C(Cl)=C2Cl)C(Cl)=C1Cl`, the growth was -83.2% (active).
For `CCOC(=O)[C@@H](C)C[C@H](Cc1ccccc1)NC(=O)c1nc([C@@H](C[C@H](C(C)C)N(C)C(=O)[C@@H](NC(=O)[C@H]2CCCCN2C)C(C)C)OC(C)=O)sc1CCOCc1ccccc1`, the growth is -14.2% (active).
Consider `COC(=O)N[C@H]1CCc2c(Br)c(OC)c(OC)c(OC)c2-c2ccc(SC)c(=O)cc21`, for which the growth is 16.8%.
Take `O=C(CC1(O)C(=O)Nc2ccc(Br)cc21)c1ccc(C(=O)NCC2CCC3(CC2)OOC2(CCCCC2)OO3)cc1` (centres undefined): the growth is 69.5%.
Regarding `C=C1C(=O)O[C@H]2[C@H]1CC/C(COC(=O)C(=O)c1cn(Cc3ccccc3)c3ccccc13)=C\CC[C@@]1(C)O[C@@H]21`, the growth was -90.2% (active).
For `O=C1C2C(C(=O)[N]1[Hg][c]1cccs1)C1(Cl)C(Cl)=C(Cl)C2(Cl)C1(Cl)Cl` (centres undefined), the growth is -83.5% (active).
Same read-out and setting: next, `O=C1CN=C(c2ccc(Cl)cc2)c2sccc2N1`: 100%; `O=C1NC(=O)C(=Cc2cccn2CCCCCn2c3ccccc3c(=O)c3ccccc32)C(=O)N1`: 110%; `Nc1c(F)cc(-c2nc3cc(F)ccc3[se]2)cc1Br`: 74.8%.
As for `O=[N+]([O-])CC(c1ccccc1Cl)c1c(-c2ccccc2)[nH]c2ccccc12` (centres undefined), the growth is 27.8%.
Regarding `CC(CO)NC1CCCCC1` (centres undefined), the growth is 114%.
As to `OCCNC(Cc1ccccc1)c1ccc2c(c1)OCO2` (centres undefined), the growth is 109%.
On to `Clc1cccc(N2COOC3(OOC2)C2CC4CC(C2)CC3C4)c1`, for which the growth is 92.1%.
